# Measured values as given in PubChem BioAssay AID2546 (National Center for Advancing Translational Sciences (NCATS), 2010).
# The campaign covered roughly 310,000 compounds. About 11,000 (3.5%) were called active. Another 8% or so got no clear call; they are omitted. The sample holds actives, similar compounds and a random draw of the others, so the mix is not that of the screen. Unmarked numbers belong to inactive results. Calls come from the whole dose curve; as a rule, active = well fitted inhibition curve with a large enough effect; inconclusive = small, poorly fitted or top-dose-only effect, or effect the other way; inactive = flat fitted curve, though single readings scatter.
# Test: VP16 counterscreen qHTS for inhibitors of ROR gamma transcriptional activity;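 note: Gal4-VP16 expression switched on by copper sulfate through the metallothionein promoter; nearly all actives have a fitted effect of over 50% in size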
# Conditions: Drosophila S2 Gal4-VP16 UAS-luciferase, luminescence, 20 h; series mostly up to 53.6 µM; activity, negative = inhibition: at the top concentration
# % is set by controls: 0 for no effect and ±100 for the full control effect; potency is the fitted concentration of half-maximal effect.
SMILES,"activity, negative = inhibition",Potency
CN(C)c1ccc(-n2cccc2/C=N/n2cnnc2)cc1,–,14.1 µM (active)
O=C(CCNS(=O)(=O)c1cccs1)N1CCN(c2ccc(F)cc2)CC1,-10.3%,–
O=C(NCCCn1ccnc1)Nc1ccc(Cl)cc1Cl,-7.92%,–
COc1cccc(-c2nnc(NC(=O)c3ccc(S(=O)(=O)N(CC(C)C)CC(C)C)cc3)o2)c1,–,0.355 µM (active)
CSc1ncc(C(=O)Nc2ccc(C)cc2C)c(C)n1,-4.09%,–
CC(=O)/C(=N\Nc1ccc(Cl)cc1Cl)Sc1cccc2cccnc12,–,5.01 µM (active)
COc1ccc2c(C)c(CCC(=O)NC3CC3)c(=O)oc2c1C,16.5%,–
CNC[C@H](CC1CCCCC1)NC[C@H](NCCC1CCCC1)[C@H](C)O,0.758%,–
CCCc1ccc(OCCNC(=O)c2ccccc2Br)cc1,-1.36%,–
COc1cccc(-c2nc3n(n2)C(c2ccccc2Cl)C(C(N)=O)=C(C)N3)c1 (configuration not stated),-5.08%,–
CC(C)(C)C1CCC(=NNC(=O)c2cc(-c3ccccc3)n[nH]2)CC1 (configuration not stated),–,20 µM (active)
CC(=O)c1cccc(NC(=O)C2COc3ccccc3O2)c1 (configuration not stated),28.1%,–
Cc1ccc(-n2c(-c3ccc(Cl)cc3)n[nH]c2=S)cc1,–,2.51 µM (active)
COC(=O)CSc1nccc(-c2cccs2)n1,-4.83%,–
CSc1ccccc1NC(=O)c1ccc2c(c1)CCN2S(C)(=O)=O,-7.46%,–
O=C(COC(=O)c1ccc(F)cc1)Nc1nc2ccc([N+](=O)[O-])cc2s1,-1.03%,–
O=C(CCCN1C(=O)/C(=C/c2ccccc2)SC1=S)Nc1ccc(O)cc1,–,2 µM (active)
O=C(Nc1cccc(NC(=O)c2ccccc2[N+](=O)[O-])c1)c1ccccc1Cl,-0.237%,–
Cc1ccc(/C=C2\CCn3c2nc2cc(C(=O)O)ccc2c3=O)c(C)c1,5.94%,–
O=C(NCC1COc2ccccc2O1)C1(c2ccccc2)CCCC1 (configuration not stated),-20.2%,–
COc1cccc(C(=O)NNC(=O)c2cccc(F)c2)c1,16.3%,–
O=C(NCCc1c[nH]c2ccccc12)C1CCN(Cc2ccc(Br)cc2)CC1,-0.728%,–
O=c1c([N+](=O)[O-])cc(C(F)(F)F)cn1Cc1cccc(Cl)c1,-12.8%,–
CC(C)CCNc1nc(N2CCCC2)c2c(c1C#N)CCN(C)C2,–,11.2 µM (active)
Cc1cc(C(=O)CSc2nc(N)cc(=O)[nH]2)c(C)n1CCc1ccc(Cl)cc1,-18.2%,–
Cc1ccccc1NCC(=O)N/N=C\c1ccc([N+](=O)[O-])s1,-17.2%,–

SMILES,"activity, negative = inhibition",Potency
COc1ccc(C(CCN2CCOCC2)c2c(OC)cc(OC)c3c2OC(=O)CC3c2ccc(OC)cc2)cc1 (configuration not stated),-26.9%,–
CCC(=O)N1CCN(c2ccccc2NC(=O)COc2cccc(C)c2C)CC1,4.11%,–
O=C(O)c1ccc(/C=N/NC(=O)c2ccc(Br)cc2)cc1,-3.08%,–
CCc1cc(=O)oc2c(C)c(OCC(=O)N3CC[C@@]4(O)CCCC[C@H]4C3)ccc12,-6.71%,–
Cc1ccc(N(C(=O)c2snc(C(N)=O)c2N)C(C(=O)NCC2CCCO2)c2c[nH]c3ccccc23)cc1 (configuration not stated),4.57%,–
Cn1c(NC(=O)c2ccccc2)nc2ccccc21,–,1.26 µM (active)
O=c1c2ccccc2nc2n1C(CSCc1ccccc1)CS2 (configuration not stated),5.71% [at 0.365 µM],–
Cc1[nH]c2ccc(C(=O)N3CCN(C)CC3)cc2c1C,-1.22%,–
CCn1c(C(C)C)n[nH]c1=S,2.29%,–
S=C(Nc1ccc(Br)cc1)NC1CCN(Cc2ccccc2)CC1,–,15.8 µM (active)
O=S(=O)(c1ccc(Cl)cc1)c1nc(-c2ccco2)oc1N1CCCCC1,-7.28%,–
O=C1CN(C(=O)c2cc(F)cc(F)c2)c2ccccc2N1,2.04%,–
O=C1N=C(N2CCCC2)S/C1=C\c1cccc(Br)c1,13.8%,–
Cc1ccc(NC2CCCN(C(=O)CCc3cn[nH]c3)C2)cc1C (configuration not stated),-6.86%,–
COc1ccc(NC(=O)C(C)N2c3cccc4cccc(c34)S2(=O)=O)c(OC)c1 (configuration not stated),-5.36%,–
Cc1cccc(C(=O)Nc2ccc(Oc3cnccn3)cc2)c1,18.6%,–
COc1cccc(Cn2cc(/C=N/NC(=O)c3cc(O)cc(O)c3)c3ccccc32)c1,-2.82%,–
CC1CCC(NS(=O)(=O)c2ccc3c(c2)CC(=O)N3)CC1 (configuration not stated),2.3%,–
COc1ccc(OCC(=O)NNC(=O)c2ccc(-c3ccccc3)cc2)cc1,-1.67%,–
Cc1c2cnn(CC(=O)NCCCN3CC(C)CC(C)C3)c(=O)c2c(C)n1Cc1ccc(Cl)cc1 (configuration not stated),-1.41%,–
Cc1cccc(C)c1OCCN1CCOCC1,6.41%,–
Cc1c(C(=O)N2CCCc3ccccc32)oc2ccccc12,-1.3%,–
CN1CCN(C(=O)C(=O)c2cn(CC(=O)N3CCCC3)c3ccccc23)CC1,-3.11%,–
COc1ccc(Nc2ncnc3sc(C)cc23)cc1,-8.4%,–
O=C(NC(=S)N1CCc2ccccc21)c1ccco1,–,3.16 µM (active)
Cc1cccc(-n2ncc(C#N)c2-n2cccc2)c1,5.67%,–
